Reference: PubChem BioAssay (NCATS)
Inconclusive results are not listed. Activity calls are given as the source filed them. The call rests on the fitted dose curve; in most records, active means well fitted curve in the direction sought with a large enough effect; inconclusive means small, poorly fitted or top-dose-only effect, or another doubt; inactive means no such curve, though single readings can be large; an effect the other way counts as inactive or inconclusive. Numbered stars: 1 amine (or outer) side, 2 acyl side, 3 side chain; on linkers, the order of the positions; unused ones are H or OH. Bridge positions count the residues as written; N and C are the ends. Square brackets hold non-standard residues; d marks the D form. Peptide text beside a SMILES is read from it. I, II: the chains in the order shown. Actinocin(9to1) = Cc1c2oc3c(C)ccc(C(=O)[*:1])c3nc-2c(C(=O)[*:2])c(N)c1=O; NMeV = CN[C@H](C(=O)O)C(C)C; Sar = CNCC(=O)O

Tests used:
[1] = qHTS of pediatric cancer cell lines to identify multiple opportunities for drug repurposing: Primary screen for MG 63 (6-TG R) cells (AID 1347105); further: nearly all actives have a fitted effect of over 50% in size; further: potency means the concentration at half of the fitted maximal effect
Summary of the method: (§1)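 Readout: CellTiter-Glo luminescence, 48 h treatment. Controls DMSO (neutral) and bortezomib 2.3 µM final (positive). Potency and efficacy taken from primary-screen concentration-response curves.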

[2] = qHTS of pediatric cancer cell lines to identify multiple opportunities for drug repurposing: Primary screen for Rh30 cells (AID 1347107); further: series mostly up to about 46 µM; nearly all actives have a fitted effect of over 75% in size
Summary of the method: (§2)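 Cells (500-1,000/well) rested 5 h, then received compounds for 48 h; metabolically active cells were measured by CellTiter-Glo luminescence. Final concentrations spanned up to 46 µM (MIPE, 11-point) or 0.59 nM-46 µM (NPC, 8-point) in primary screens, 11-point in follow-ups.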

[3] = qHTS of pediatric cancer cell lines to identify multiple opportunities for drug repurposing: Primary screen for Rh41 cells (AID 1347108);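 further: series mostly up to about 46 µM; luminescence drop marks cytotoxic hits; nearly all actives have a fitted effect of over 70% in size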
Summary of the method: as §1

[4] = qHTS of pediatric cancer cell lines to identify multiple opportunities for drug repurposing: Confirmatory screen for NB1643 cells (AID 1347109); further: nearly all actives have a fitted effect of over 45% in size
Summary of the method: as §2

[5] = qHTS of pediatric cancer cell lines to identify multiple opportunities for drug repurposing: Confirmatory screen for A673 cells (AID 1347110);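 further: potency means the concentration at half of the fitted maximal effect; cells exposed to compound for 48 h before the viability read; nearly all actives have a fitted effect of over 65% in size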
Summary of the method: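 qHTS titration format: primary MIPE 0.78 nM-46 µM (11 pts), NPC 0.59 nM-46 µM; confirmation 11 pts. 48 h, CTG luminescence.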

[6] = qHTS of pediatric cancer cell lines to identify multiple opportunities for drug repurposing: Confirmatory screen for BT-12 cells (AID 1347112);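 further: potency means the concentration at half of the fitted maximal effect; viability read after 48 h of compound exposure; nearly all actives have a fitted effect of over 55% in size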
Summary of the method: as §2

[7] = qHTS of pediatric cancer cell lines to identify multiple opportunities for drug repurposing: Confirmatory screen for LAN-5 cells (AID 1347113); further: nearly all actives have a fitted effect of over 65% in size; further: potency means the concentration at half of the fitted maximal effect
Summary of the method: as §2

[8] = qHTS of pediatric cancer cell lines to identify multiple opportunities for drug repurposing: Confirmatory screen for DAOY cells (AID 1347114); further: potency means the concentration at half of the fitted maximal effect; nearly all actives have a fitted effect of over 65% in size
Summary of the method: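 Viability measured as metabolically active cells via CellTiter-Glo luminescence following 48 hours of compound exposure, 11-point dilutions in confirmatory testing. 500-1,000 cells/well plated 5 hours before dosing; controls were DMSO and 2.3 µM bortezomib.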

[9] = qHTS of pediatric cancer cell lines to identify multiple opportunities for drug repurposing: Confirmatory screen for NB-EBc1 cells (AID 1347115);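 further: cells exposed to compound for 48 h before the viability read; nearly all actives have a fitted effect of over 45% in size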
Summary of the method: as §2

Measured: Potency

CC[C@@H](CO)NCCN[C@@H](CC)CO
inactive: [1] | [2] | [3]

Cc1c2oc3c(C)ccc(C(=O)N[C@@H]4C(=O)N[C@H](C(C)C)C(=O)N5CCC[C@H]5C(=O)N(C)CC(=O)N(C)[C@@H](C(C)C)C(=O)O[C@@H]4C)c3nc-2c(C(=O)N[C@@H]2C(=O)N[C@H](C(C)C)C(=O)N3CCC[C@H]3C(=O)N(C)CC(=O)N(C)[C@@H](C(C)C)C(=O)O[C@@H]2C)c(N)c1=O (I: T[dV]P[Sar][NMeV] / II: T[dV]P[Sar][NMeV]; ester I:1-I:C, II:1-II:C; linker I:N-II:N via Actinocin(9to1))
inactive: [2] | [4] | [9]
active: [1] 33.5 nM | [5] 13.1 nM | [6] 20.8 nM | [7] 2.3 nM | [8] 26.1 nM

CC(=O)O[C@]1(C(C)=O)CC[C@H]2[C@@H]3C[C@H](C)C4=CC(=O)CC[C@]4(C)[C@H]3CC[C@@]21C
active: [5] 1310 nM
inactive: [1] | [7] | [9]

O=c1[nH]c(=O)n([C@H]2CCCO2)cc1F
inactive: [1] | [2] | [3]

CC[N+](CC)(CCNC(=O)C(=O)NCC[N+](CC)(CC)Cc1ccccc1Cl)Cc1ccccc1Cl
inactive: [1] | [2] | [3]

CCN1CCN(c2cc3c(cc2F)c(=O)c(C(=O)O)cn3C2CC2)CC1
inactive: [1] | [2] | [3]

C=CCc1ccc(O)c(OC)c1
inactive: [1] | [2] | [3]

Cc1c(N(C)CS(=O)(=O)O)c(=O)n(-c2ccccc2)n1C
inactive: [1] | [2] | [3]
